Screening results (PubChem BioAssay)
PV pol inh: poliovirus RdRp elongation inhibitors, primary screen, biochemical, fluorescence polarization, total intensity; % elongation, % (compound at 16.7 µg/mL); AID 588519, 2011; poliovirus polymerase elongation; active compounds read low; 150,000 tested, 0.66% active; in the data active means % elongation below about 90%
MenB inh: M. tuberculosis MenB inhibitors, primary screen, biochemical, absorbance. 1,4-dihydroxy-2-naphthoyl-CoA synthase (Mycobacterium tuberculosis (strain ATCC 25618 / …. MenB enzyme assay, absorbance read-out. inhibition, % (concentration not given with the values). 100,000 tested, 0.43% active. AID 540299, 2011; in the data active means inhibition above about 21%, passing the limit was not always enough
Mtb MbtI inh: MbtI salicylate synthase inhibitors, primary screen, biochemical, fluorescence intensity. P9WFX0. 100,000 tested, 0.89% active. purified MbtI enzyme, fluorescence intensity read-out. inhibition, % (test concentration not listed); in the data active means inhibition mostly above about 56%, no sharp cut-off; inactive means mostly below about 77%
Target sequence (P9WFX0 whole entry, looked up): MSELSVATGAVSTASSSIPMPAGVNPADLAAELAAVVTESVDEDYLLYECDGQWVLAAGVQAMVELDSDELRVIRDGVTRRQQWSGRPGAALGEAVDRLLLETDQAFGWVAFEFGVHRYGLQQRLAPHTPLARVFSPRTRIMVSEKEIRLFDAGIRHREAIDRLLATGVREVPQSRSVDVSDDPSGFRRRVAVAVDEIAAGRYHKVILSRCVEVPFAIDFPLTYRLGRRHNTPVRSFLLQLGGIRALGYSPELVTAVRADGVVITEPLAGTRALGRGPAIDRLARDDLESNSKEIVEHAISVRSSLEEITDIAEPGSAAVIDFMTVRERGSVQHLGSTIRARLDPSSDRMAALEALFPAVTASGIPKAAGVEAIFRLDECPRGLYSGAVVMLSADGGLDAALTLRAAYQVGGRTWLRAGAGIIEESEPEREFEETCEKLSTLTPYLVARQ
A number is an active result; n = inactive; x = no result given; ! = not confirmed by another sample. Shown are actives, neighbours in structure and some others; about 1.4% of the full set was active somewhere.

SMILES | PV pol inh | MenB inh | Mtb MbtI inh
CC1=Nc2ccccc2N=C(N)C1c1ccc(Cl)cc1 (configuration not stated) | n | n | n
O=C(COC(=O)c1ccccc1NCc1ccco1)c1ccc2[nH]c(=O)[nH]c2c1 | 44 | n | n
Cc1nc2sccn2c(=O)c1CCC(=O)O | n | n | n
CC1(C)C(=O)NC(=O)N1C(=O)c1ccccc1 | n | n | n
Cc1ccc(NC(=O)C2C(c3ccccc3)C=CC(c3ccccc3)C2C(=O)O)cc1C (configuration not stated) | n | n | x
O=C(NCCc1ccccc1)c1ccc(C(F)(F)F)cc1 | n | n | x
CN(c1ccc(O)cc1)c1nc(-c2cccs2)cs1 | n | n | n
O=C(Nc1nnc(C(F)(F)F)s1)c1ccccc1 | n | n | 91.5
CC(=O)Nc1ccccc1N | n | n | x
Nc1nc(NC(=O)CCC(=O)O)nn1-c1ccccc1 | n | 30 | n
Oc1ccc(/C=N/n2cnn(Cc3ccccc3Cl)c2=S)c(O)c1 | 87.0 | n | n
CNC(=O)c1c(N)sc2c1CCCCC2 | n | n | x
C=CCOn1c(=O)c(-c2ccc(OC)c(OC)c2)[n+]([O-])c2ccccc21 | n | n | 77.9
N#Cc1oc2ccccc2c1NC(=O)CSc1nnc(-c2ccccc2)n1Cc1ccco1 | x | 39 | n
CC(=O)Nc1ccc(OCC(O)Cn2ccnc2)cc1 (configuration not stated) | n | 30.6 | n
CCc1noc(C)c1C(=O)OCC(=O)c1ccc2ccccc2c1 | n | n | n
O=C(Nc1sc2c(c1C(=O)NCc1ccco1)CCC2)c1cccs1 | n | n | n
O=C1Nc2ccccc2C(=O)C1(O)O | n | 43.3 | n
Cn1nc(-c2ccc(F)cc2)nc2c(=O)n(C)c(=O)nc1-2 | 36 | n | n
COCCn1c(C)cc(/C=N/n2c(Cc3cccc4ccccc34)n[nH]c2=S)c1C | n | n | 73
COc1cccc(N2C(=O)CC(n3nc(Nc4cccc(C)c4)sc3=S)C2=O)c1 (configuration not stated) | n | n | 99
CNC(=O)c1ccccc1S(=O)c1cccc2cccc(C(=O)OC)c12 (configuration not stated) | n | n | n
CCOCCCNC(=O)c1cc2c(-c3ccc(OC)c(OC)c3)nn(C)c2s1 | n | x | x
O=C(CN1C(=O)c2ccccc2C1=O)c1ccc(Cl)cc1 | 6.0 | n | n
Cn1nnnc1-c1ccco1 | n | n | x
SMILES | PV pol inh | MenB inh | Mtb MbtI inh
CN1CCc2c(C#N)c(N)n(N)c(=S)c2C1 | n | n | n
Cc1cc(C(=O)O)c2cc(O)ccc2n1 | n | n | x
CC(=O)NS(=O)(=O)c1ccc(NC(=O)c2ccc(C)c(C)c2)cc1 | n | 23 | n
O=C1N=c2ccccc2=C1c1sc(=S)[nH]c1O | n | n | 84
COc1ccc(C(=O)N2CC(C)CC(C)C2)cc1 (configuration not stated) | n | n | n
COc1cc(Cc2nnc(C(=O)NCc3ccccc3)o2)cc(OC)c1OC | n | n | n
S=C(NCCc1c[nH]c2ccccc12)NCCN1CCOCC1 | n | n | n
CN(Cc1nc2ccccc2n1C)C(=O)c1ccc(Cl)cc1 | n | n | n
CCCc1nc(=S)c2ccccc2[nH]1 | n | n | 92
N#Cc1ccc(CSc2nnc(-c3cccc(S(=O)(=O)N4CCCCC4)c3)n2-c2ccccc2)cc1 | n | n | n
O=C(CC1CCCCC1)NCC1CCCO1 (configuration not stated) | n | 30.7 | n
N#C/C(=C\c1ccc(O)c(O)c1)C(N)=S | n | n | 71
O=C(Cc1ccc(-n2cccc2)cc1)NCCc1ccccc1 | n | n | n
COc1ccc(Cl)cc1NC(=O)c1sc2nc(-c3ccc(OC)c(OC)c3)ccc2c1N | n | x | x
Cc1cc(C)nc(SCC(=O)N2c3ccccc3C(C)CC2(C)C)n1 (configuration not stated) | n | n | n
Cn1cc(NC(=O)NC2CCCCC2)c2ccccc2c1=O | 22.0 | n | n
O=C(CCc1nc2ccccc2[nH]c1=O)OCC(=O)c1ccc(F)cc1 | n | n | n
OCC1CCCC1O (configuration not stated) | n | n | n
Cc1ccc(C)c(NC(=O)C2CCCN(S(=O)(=O)c3cccc4nsnc34)C2)c1 (configuration not stated) | n | x | x
CC(C)CNc1nc(-c2ccccc2)cs1 | n | n | 91.1
Fc1cccc(-c2csc(COc3ccccc3Cl)n2)c1 | n | n | n
O=c1c2ccccc2n2c(-c3ccc(F)c(F)c3)nnc2n1CCc1ccccc1 | n | x | x
O=C(CN1C(=O)c2ccccc2C1=O)c1ccc(F)cc1 | n | n | n
Cc1cccc2nc(-c3ccccn3)c(Nc3ccc(F)cc3)n12 | n | x | x
O=C(CSc1nnc(Cc2ccccc2)n1Cc1ccccc1)Nc1nccs1 | n | n | n
SMILES | PV pol inh | MenB inh | Mtb MbtI inh
COc1ccc(/C=C(\C#N)C(N)=S)cc1 | n | n | n
COc1cc2ccccc2cc1C(=O)N1CCN(c2nc3c(F)cc(F)cc3s2)CC1 | n | x | x
C=C1N(c2ccccc2C)C(=O)OC1(C)C | n | n | n
CCOC(=O)c1cccc(NC(=O)c2ccccc2Cl)c1 | n | n | n
Cc1cc(C)cc(Nc2nc3ccccc3nc2-n2nc(C)cc2C)c1 | n | x | x
N=c1oc2ccc(Br)cc2cc1-c1nc2ccccc2[nH]1 | n | x | n
O=C(O)CC(Cc1ccccc1)c1ccco1 (configuration not stated) | x | x | n
Cc1cccc(C(=O)NNc2ncnc3c2cnn3-c2ccc(Cl)cc2)c1 | n | n | n
COc1cccc(NC(=O)c2cc3c(=O)oc4ccccc4c3s2)c1 | n | n | n
Cc1ccnc(NS(=O)(=O)c2ccc(NC(=O)c3ccc(C)c(C)c3)cc2)n1 | n | x | x
O=C1C(N2CCCCC2)=C(n2nnc3ccccc32)C(=O)c2ccccc21 | n | n | n
O=C(CCCn1sc2ccccc2c1=O)NCc1cccs1 | n | n | 82
NC(=S)N1CCCC1 | n | n | n
O=C(O)CNC(=S)N(Cc1ccccc1)Cc1cccnc1 | n | n | n
O=C1CCCCCN1Cc1nnc(SCc2cnc(-c3ccccc3)s2)n1-c1ccccn1 | n | n | n
CC1CC(C)CN(CCN)C1 (configuration not stated) | n | 52 | n
CCC(=O)Nc1ccc(C(=O)CSc2ncc(C#N)c(N)n2)cc1OC | n | n | n
CCNC(=S)N/N=C1\CCCCC1C (configuration not stated) | n | n | n
O=C(O)Cc1n[nH]c(=O)c2ccccc12 | n | 36.6 | n
Cc1cc(=O)oc2cc(OCC(=O)Oc3ccc4c(c3)OCO4)ccc12 | 83 | n | n
Cc1csc(=NC2CCCCC2)n1/N=C/c1ccc(O)c(O)c1O | n | n | n
COc1cccc(NC(=O)C2CCN(c3nn4c(=O)cc(C)nc4s3)CC2)c1 | n | n | n
O=C1C=CC(=O)N1c1ccccc1Br | n | x | 99.1
